# Screening data deposited in PubChem by National Center for Advancing Translational Sciences (NCATS).
# Only some compounds are listed: those with a hit (about 2.5% of all), similar ones and a draw of the others.
# GALK inh: qHTS Assay for Inhibitors of Human Galactokinase (GALK): NCGC Sytravon Library Screen; Potency, µM (series often up to 57.5 µM), inactives show top-dose activity, negative = inhibition, usual class: inhibitors; recombinant GALK, Kinase-Glo ATP luminescence, 1 h; 44,000 tested, under 10 active; P51570;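 further: plate controls were full GALK reaction for no effect and reaction lacking GALK for full effect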
#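 Reactions with and without enzyme served as controls. GALK at 5 nM phosphorylates 100 uM galactose using 35 uM ATP (HEPES pH 8.0, Mg2+) for 1 h at RT, with luminescence read 10 min after adding Kinase-Glo Plus.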
# NTMT1 inhibitor: Primary qHTS for Inhibitors of N-terminal methyltransferase 1 (NTMT1): MTaseGlo Assay; NTMT1 MTase-Glo SAH luminescence, purified enzyme; Potency, µM (titrated, usually from 114 µM), without a hit: at the highest dose activity change, negative = inhibition, hits mostly inhibitors; actives 2.5% (n = 59,000);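 further: potency means the concentration at half of the fitted maximal effect; plate controls were DMSO vehicle for no effect and no enzyme for full effect; nearly all actives have a fitted effect of over 65% in size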
# OvCa metastasis: Primary qHTS assay for Inhibitors of ovarian cancer metastasis using an organotypic tumor microenvironment (TME) model; SKOV3ip1-GFP adhesion/invasion on 3D omental model, fluorescence; AID 1963576, 2024; actives 0.1% (n = 46,000); Potency, µM (top dose mostly 45.8 µM), for the others: at the highest dose activity change, negative = inhibition, actives largely listed as inhibitors;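 further: potency means the concentration at half of the fitted maximal effect; plate controls were DMSO wells for no effect and tomatine positive control wells for full effect; nearly all actives have a fitted effect of over 65% in size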
#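 Primary human omental fibroblast/mesothelial 3D culture pre-formed 48 h. SKOV3ip1-GFP cells added with compounds (0.36-46 umol/L), incubated 2 h RT/16 h 37 C, fixed; GFP cells quantified at 488/509 nm.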
# PTAP-TSG101 blk: qHTS Validation Assay for Inhibitors of HIV-1 Budding by Blocking the Interaction of PTAP/TSG101: Sytravon Library Screen | Tumor susceptibility gene 101 protein (Homo sapiens), Q99816 | Fluorescence polarization, FITC-PTAP peptide/Tsg101, 20 min | Potency, µM (highest dose often 115 µM), most hits filed as inhibitors | 44,000 tested, under 10 active; further: potency means the concentration at half of the fitted maximal effect; 0% is about no effect
# Target sequence (Q99816 whole entry, looked up): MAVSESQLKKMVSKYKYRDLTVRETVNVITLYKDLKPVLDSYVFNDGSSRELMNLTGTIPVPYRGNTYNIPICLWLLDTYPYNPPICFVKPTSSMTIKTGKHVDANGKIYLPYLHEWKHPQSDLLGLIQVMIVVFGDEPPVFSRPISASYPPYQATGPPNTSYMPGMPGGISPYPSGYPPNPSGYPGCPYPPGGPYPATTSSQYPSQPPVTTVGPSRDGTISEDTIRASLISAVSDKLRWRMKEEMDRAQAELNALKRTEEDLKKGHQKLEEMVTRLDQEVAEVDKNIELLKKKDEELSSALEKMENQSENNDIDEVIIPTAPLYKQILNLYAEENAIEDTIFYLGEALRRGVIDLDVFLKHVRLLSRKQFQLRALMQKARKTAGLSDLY
#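 Steps: Tsg101 binding domain (10 uM final) in HEPES pH 7.5/NaCl/Tween 20/EDTA/TCEP; add compound; add FITC-PTAP peptide (50 nM final); incubate 20 min r.t.; read polarization.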
# HTT-AS act: Primary qHTS for Identification of Small Molecule Activators of Huntingtin-Antisense Promoter Activity. HEK293 HTT-AS promoter firefly luciferase reporter, 24 h; response scale: percent change from vehicle, -100% = no light. Potency, µM (highest dose often 57.5 µM), without a hit: at the highest dose activity change, positive = activation, hits mostly activators. actives 0.24% (n = 48,000). AID 1508624, 2021; further: potency means the concentration at half of the fitted maximal effect; nearly all actives have a fitted effect of over 55% in size
#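 Firefly luciferase readout (Dual-Glo, 10 min RT) after 24 h, 37 °C compound exposure (final up to 57.5 uM) of HEK293 reporter cells cultured 24 h beforehand; PTC124 at 50 uM final as control inhibitor; activity scaled vehicle 0%, zero RLU -100%.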
# HTT prom inh: Primary qHTS for Identification of Small Molecule Inhibitors of Huntingtin Promoter Activity. HEK293 HTT promoter firefly luciferase reporter, 24 h. Potency, µM (doses to about 57.5 µM), without a hit: at the highest dose activity change, negative = inhibition, actives largely listed as inhibitors. actives 0.93% (n = 48,000); further: potency means the concentration at half of the fitted maximal effect; nearly all actives have a fitted effect of over 50% in size
#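 HEK293 luciferase promoter-reporter cells (2,500/well) plated 24 h, then compounds added at up to 57.5 uM final for 24 h at 37 °C. Firefly luminescence by Dual-Glo, normalized to vehicle (0%) and zero RLU (-100%).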
# Active calls of the source: *; i = inactive; ? = inconclusive; · = not tested or not shown; ! = not active in a repeat; [ ] = remark or other dose. The call rests on the fitted dose curve; in most records, active means well fitted curve in the direction sought with a large enough effect; inconclusive means small, poorly fitted or top-dose-only effect, or another doubt; inactive means no such curve, though single readings can be large; an effect the other way counts as inactive or inconclusive.
SMILES,GALK inh,NTMT1 inhibitor,OvCa metastasis,PTAP-TSG101 blk,HTT-AS act,HTT prom inh
COc1cc(C#N)ccc1S(=O)(=O)Nc1ccc2c(c1)cc(C)c(=O)n2C,·,13%[57.5 µM],·,·,·,·
[O-][n+]1ccccc1SSc1cccc[n+]1[O-],·,5µM*,·,·,-74%[25.1 µM],?
OCCN1CCN(CCCN2c3ccccc3Sc3ccc(C(F)(F)F)cc32)CC1,·,32µM*!,-38%,·,-29%,-15%
CCCCc1ccc(NC(=O)c2ccc3c(c2)CCN3S(=O)(=O)CC)cc1,2%,-17%,3%,i,-47%,22µM*
COc1cc2c(Nc3ccc(Br)cc3F)ncnc2cc1OCC1CCN(C)CC1,·,35µM*!,-10%,·,-3%,11%
Cc1ccc(-c2csc(NC(=O)c3ccccc3NS(=O)(=O)c3ccc(C)cc3)n2)cc1,·,10%,·,·,·,·
Cc1ccc(C)n1-c1cccc(-c2nn[nH]n2)c1,·,-27%[57.5 µM],·,·,·,·
Cc1ccc2nc3sc(C(=O)NCCCN(C)C)cc3cc2c1,·,-7%[57.5 µM],·,·,·,·
C=CC(=O)Nc1cc(Nc2nccc(-c3cn(C)c4ccccc34)n2)c(OC)cc1N(C)CCN(C)C,·,25µM*,·,·,·,·
COc1ccc(NS(=O)(=O)c2ccc(C)cc2)c(C(=O)Nc2nc(-c3ccccc3)cs2)c1,·,10%,·,·,·,·
COc1cc(Cl)c(NS(=O)(=O)c2ccc3c(c2)CC(C)N3C(=O)C2CCC2)c(OC)c1 (configuration not stated),3%,1%,-1%,i,-87%,8.9µM*
COc1ccc(C)cc1NC(=O)NCc1cccn1Cc1ccccc1,-1%,89µM*,-15%,i,-9%,-7%
CCC(C)/C=C(C)/C=C/C1=CC2=C(Cl)C(=O)C(C)(OC(C)=O)C(=O)C2=CN1C(CC(=O)O)C(=O)O (configuration not stated),·,-26%[29.8 µM],·,·,·,·
CC1(C)CCCC2(C)C3=C(C(=O)OC3O)C(O)CC12 (configuration not stated),·,9%[57.5 µM],·,·,·,·
O=C(Nc1ccc2nc(SCC(=O)N3CCCC3)sc2c1)c1ccc(Br)cc1,-2%,8%,i,i,-17%,-15%
O=C(Nc1ccccc1C(=O)Nc1ccc(CCO)cc1)c1ccc([N+](=O)[O-])cc1,·,0%[57.5 µM],·,·,·,·
CO[C@@H](C(=O)N1Cc2[nH]nc(NC(=O)c3ccc(N4CCN(C)CC4)cc3)c2C1)c1ccccc1,·,2%,13µM*,·,-28%,-15%
Cc1cc(Nc2cccc(Cl)c2)nc2ccc(NC(=O)c3cccnc3)cc12,-9%,?,i,i,-60%,?
